CHT inh: human CHT choline transport inhibition. Q9GZV3. CHT-expressing cells, membrane potential dye, choline response; hits give low values. B-score at 10 µM. hit rate 0.86% among 310,000;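 active = B-score over 3 SD under the library average, and starting fluorescence ratio not unusually high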;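 also: choline stimulus applied at its EC90 after an EC20 pre-addition; B-score computed on integrated fluorescence ratio after choline addition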
CHT PAM: allosterically activates the human high affinity choline transporter | Q9GZV3 | CHT-expressing cells, membrane potential dye, choline EC20; hits give high values; LV-AA mutant CHT in HEK293 cells | AID 488977 | hit rate 0.49% among 310,000 | B-score at 10 µM;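 active = initial fluorescence not abnormally high and integrated response B-score, plate-corrected, over 3 SD above library mean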
ANO1 activ: mouse TMEM16A channel activation, primary screen; Q8BHY3; HEK293 TMEM16A/YFP-H148Q/I152L, iodide quench fluorescence; hits give low values; B-score at 10 µM; hit rate 0.3% among 340,000; AID 623877;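 active = fluorescence-ratio B-score plate-corrected deviation score at least 3 library SD below zero, with starting fluorescence score within 5 deviations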;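 also: channel opened by trigger with iodide after compound preincubation; score built on the fluorescence ratio of max minus min over baseline; more negative score means more quench and so TMEM16A activation or potentiation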
Target sequence (Q8BHY3 whole entry, looked up): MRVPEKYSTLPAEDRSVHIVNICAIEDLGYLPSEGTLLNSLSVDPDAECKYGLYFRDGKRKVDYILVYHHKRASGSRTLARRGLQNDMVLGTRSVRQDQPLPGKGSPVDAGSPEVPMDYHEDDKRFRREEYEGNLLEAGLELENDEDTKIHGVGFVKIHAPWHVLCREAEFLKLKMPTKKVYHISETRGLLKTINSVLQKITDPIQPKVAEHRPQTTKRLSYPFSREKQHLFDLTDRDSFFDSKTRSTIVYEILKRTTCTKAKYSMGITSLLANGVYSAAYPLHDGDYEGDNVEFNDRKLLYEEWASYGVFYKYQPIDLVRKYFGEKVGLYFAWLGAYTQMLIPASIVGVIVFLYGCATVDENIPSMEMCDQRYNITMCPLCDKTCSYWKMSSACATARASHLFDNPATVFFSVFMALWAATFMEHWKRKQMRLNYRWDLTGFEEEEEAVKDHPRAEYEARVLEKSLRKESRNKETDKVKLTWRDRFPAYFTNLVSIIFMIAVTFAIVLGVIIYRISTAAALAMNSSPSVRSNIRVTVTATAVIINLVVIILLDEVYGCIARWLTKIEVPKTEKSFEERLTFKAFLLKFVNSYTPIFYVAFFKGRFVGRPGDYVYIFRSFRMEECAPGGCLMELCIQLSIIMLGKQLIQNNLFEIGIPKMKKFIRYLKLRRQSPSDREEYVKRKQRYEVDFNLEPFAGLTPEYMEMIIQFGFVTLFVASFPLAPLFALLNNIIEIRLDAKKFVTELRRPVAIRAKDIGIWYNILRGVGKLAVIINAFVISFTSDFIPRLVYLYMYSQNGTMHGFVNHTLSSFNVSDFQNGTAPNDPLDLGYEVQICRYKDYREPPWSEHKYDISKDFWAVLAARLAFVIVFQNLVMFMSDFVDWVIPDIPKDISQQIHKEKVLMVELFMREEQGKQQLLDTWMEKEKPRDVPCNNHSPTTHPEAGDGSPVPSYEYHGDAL
TMEM16A inh: inhibitors of mouse TMEM16A calcium-activated chloride channel. Q8BHY3. HEK293 TMEM16A/YFP iodide influx fluorescence, ionomycin. normalized B-score (activity score, 25-100; higher = stronger inhibition) at 10 µM. hit rate 1.2% among 310,000. AID 588511;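 active = ratio plate-corrected score three or more library SD toward inhibition, starting fluorescence score within five deviations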;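 also: score derived from kinetic fluorescence span divided by baseline fluorescence per well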
TMEM16A reconf: re-confirmation of mouse TMEM16A chloride channel inhibitors; shares compounds with TMEM16A inh; HEK293 TMEM16A/YFP-H148Q, iodide quench fluorescence; ionomycin added to raise cell calcium; inhibition, % at 10 µM; hit rate 39% among 2,300;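 active = mean duplicate percent inhibition, scaled so buffer wells are 0 and the reference blocker 100, over three buffer SD above buffer mean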
TMEM16A Ca cntr: calcium mobilization counter-screen hit for TMEM16A inhibitor series. shares compounds with TMEM16A inh. TMEM16A/YFP HEK293, Fluo4 calcium mobilization. calcium response (% of ionomycin), % at 10 µM. hit rate 2% among 2,300;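 active = duplicate-averaged calcium signal over 20% of the ionomycin maximum, relative to buffer baseline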;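 also: each well's signal is peak minus trough fluorescence divided by its pre-addition baseline; 0% = buffer wells and 100% = ionomycin wells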
YFP-HEK293 quench: parental YFP-HEK293 iodide quench counter-screen activity; ionomycin; shares compounds with TMEM16A inh; 2,300 tested, under 10 active; YFP ratio F(max-min)/F0 at 10 µM; AID 652233;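 active = yellow fluorescent protein signal ratio exceeding the buffer control mean by over 5 SD of those controls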;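 also: ratio is mean of duplicate wells from kinetic YFP trace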
ClC-1 inh: selectivity of TMEM16A inhibitors: inhibition of rat ClC-1 chloride channel; 2,300 tested, under 10 active; ratio percent, % at 10 µM; CHO ClC-1-YFP, iodide influx fluorescence quench; iodide control reads 0, buffer control 100; shares compounds with TMEM16A inh;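 active = duplicate-mean ratio percent above the mean of iodide-only control wells, which defines zero, plus 5 of their SD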;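 also: higher percent means stronger block of ClC-1 iodide influx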
The depositor's hits bear a star; i = inactive; . = no result given. An excerpt weighted towards active compounds, which were near 2.3% of everything screened.

SMILES	CHT inh	CHT PAM	ANO1 activ	TMEM16A inh	TMEM16A reconf	TMEM16A Ca cntr	YFP-HEK293 quench	ClC-1 inh
Cc1cccc(S(=O)(=O)Nc2nc3ccccc3nc2Nc2ccc3c(c2)OCO3)c1	i	i	i	25*	20%*	i	-1	-16
CCN(CC)S(=O)(=O)c1ccc(Cl)c(C(=O)NC)c1	i	i	i	i	.	.	.	.
Cc1[nH]c2ccccc2c1/C=N/NC(=O)c1cccc([N+](=O)[O-])c1	i	i	i	i	.	.	.	.
O=C(Nc1nnc(-c2cccs2)o1)c1cccc(F)c1	i	i	i	i	.	.	.	.
Cc1ccccc1S(=O)(=O)Cc1ccc(C(=O)N2CCN(c3ccc(F)cc3)CC2)o1	i	i	i	i	.	.	.	.
O=C(NNC(=S)Nc1ccc(Cl)c(Cl)c1)c1cccc([N+](=O)[O-])c1	i	i	i	100*	78%*	i	-0.85	-14
Cc1cccc(OCC(=O)NNc2c3ccccc3nc3ccccc23)c1	i	i	i	25*	i	i	-1.1	-4
COc1ccc2[nH]cc(S(=O)(=O)c3ccc(C)cc3)c2c1	i	i	i	i	.	.	.	.
COc1ccccc1OCC(=O)c1[nH]c(C)c(C(C)=O)c1C	i	i	i	25*	i	i	-1.1	-22
CCN(CC)c1ccc(C(=O)NNC(=O)CCl)cc1	i	i	i	i	.	.	.	.
COc1ccc(CCN2C(=O)CC(NNC(=O)c3ccccc3Br)C2=O)cc1OC (stereo unspecified)	i	i	i	i	.	.	.	.
CCCCn1c(SCC(=O)N2CCCC2)nnc1-c1ccccc1	i	i	i	100*	i	i	-1.1	-11
CC(=O)c1cccc(NS(=O)(=O)c2ccc(N/C=C\C(=O)c3ccc(F)cc3)cc2)c1	i	i	i	100*	32%*	i	-1.1	-26
CN(C)/C=N/N(C)c1ncccc1[N+](=O)[O-]	i	i	i	i	.	.	.	.
CCOC(=O)Cc1csc(NC(=O)c2ccncc2)n1	i	i	i	100*	19%*	i	-0.85	-10
COc1ccc(NC(=O)C(NCC(C)C)c2ccccc2)cc1Cl (stereo unspecified)	i	i	i	i	.	.	.	.
CN1CCN(NC(=O)c2cc(S(=O)(=O)Nc3ccc(Cl)cc3)ccc2Cl)CC1	i	i	i	i	.	.	.	.
COc1ccc(NS(=O)(=O)c2cc(NC(=O)CCc3ccc(OC)c(OC)c3)ccc2N2CCOCC2)cc1	.	.	i	.	.	.	.	.
CCN(CC)c1ccc(C(=O)NNC(=O)CCNC(=O)c2ccccc2)cc1	.	.	i	.	.	.	.	.
CC(C)n1nnnc1SCC(=O)c1ccc2c(c1)OCCO2	i	i	i	i	.	.	.	.
CCCc1cc(Nc2cccc(OCC)c2)n2ncnc2n1	i	i	i	i	.	.	.	.
Cc1[nH]c(N=Nc2ccccc2)nc1N=Nc1ccccc1	i	i	i	100*	i	i	-1	-8
CCCc1cc(Nc2cccc(OC)c2)n2ncnc2n1	i	i	i	100*	i	i	-1	-7
CN(C(=O)c1ccc(S(=O)(=O)c2cccc(Cl)c2)c([N+](=O)[O-])c1)C1CCCCC1	i	i	i	25*	i	i	-1.1	-10
COc1ccc(CCNc2cc(N3CCN(C(=O)c4ccccc4F)CC3)ccc2[N+](=O)[O-])cc1OC	i	i	i	25*	42%*	i	-0.85	-18
SMILES	CHT inh	CHT PAM	ANO1 activ	TMEM16A inh	TMEM16A reconf	TMEM16A Ca cntr	YFP-HEK293 quench	ClC-1 inh
CCOC(=O)c1c(NC(=O)Cn2ccsc2=N)sc(C)c1C	i	i	i	i	.	.	.	.
CC(Oc1ccccc1)C(=O)Nc1nnc(S(=O)(=O)Nc2ccccc2)s1 (stereo unspecified)	i	i	i	100*	i	i	-0.83	-10
CCOc1ccc(S(=O)(=O)N2CCCCC2)cc1NC(=O)C1CCC1	i	i	i	i	.	.	.	.
CC(C)CSc1nc(N2CCOCC2)c2c(c1C#N)CC(C)(C)SC2	i	i	i	i	22%*	i	-0.89	0
O=C(NCc1ccccc1)c1ccc2c(=O)[nH]c3c(C(=O)NCC4CCCO4)sc(=S)n3c2c1 (stereo unspecified)	i	i	i	i	.	.	.	.
CCCOc1ccc(C(=O)CCNC(Cc2c[nH]c3ccccc23)C(=O)O)cc1 (stereo unspecified)	i	i	i	i	.	.	.	.
COc1ccc(CNCCC(c2ccc(F)cc2)c2ccc(OC(C)C)cc2)cc1OC (stereo unspecified)	i	i	i	i	.	.	.	.
Nc1nc(SCC(=O)c2cc(F)ccc2F)n[nH]1	i	i	i	i	.	.	.	.
CC(=O)Nc1ccc(S(=O)(=O)N(C)c2ccc(OCC(=O)OCC(=O)NCc3ccco3)cc2)cc1	i	i	i	i	.	.	.	.
COc1ccc(C2CC(=O)c3c(C)nc(N4CCN(Cc5ccccc5)CC4)nc3C2)cc1OC (stereo unspecified)	i	i	i	100*	26%*	i	-0.91	-14
CC(C)CSc1nc(N)nc2c1ncn2C1OC(CO)C(O)C1O (stereo unspecified)	.	.	i	.	.	.	.	.
CCN(CC)S(=O)(=O)c1ccc(NC(=O)c2ccc(N(C)S(C)(=O)=O)cc2)cc1	i	i	i	100*	20%*	i	-1	-13
Nn1c(SCC(=O)NCCc2ccc(F)cc2)nnc1C1CCCCC1	.	.	i	.	.	.	.	.
C[C@H]1CN=C2N(CCNC(=O)CCC3CCCCC3)[C@H](Cc3ccc(O)cc3)CN21	i	i	i	i	.	.	.	.
Cc1cccc(OCC(=O)Nc2nc3ccc([N+](=O)[O-])cc3s2)c1	i	i	i	25*	i	i	-0.96	2
CCc1ccccc1N(CC)C(=O)CCc1nc(-c2ccc(C)cc2)no1	i	i	i	100*	30%*	i	-0.88	-12
Cc1c(C(=O)Nc2nonc2-c2ccc(F)cc2)oc2ccc(F)cc12	i	i	i	25*	40%*	i	-0.88	-16
Cc1ccccc1-c1cc(C(=O)n2cccn2)c2cc(Cl)ccc2n1	i	i	i	25*	i	i	-0.99	-10
Cc1ccc(S(=O)(=O)N2CCC(C(=O)OCc3ccccc3)CC2)cc1C	i	i	i	25*	i	i	-1.3	-6
CCOC(=O)c1ccc(NC(=O)C2CCCN(S(=O)(=O)c3ccc(F)cc3)C2)cc1 (stereo unspecified)	i	i	i	25*	18%*	i	-1.1	-4
